Bioassay records: PubChem, several laboratories
Rows were chosen to be rich in hits. Some 2.2% of all compounds tested hit in one or more screens of this group.
Cardio protect: modulators protecting cardiomyocytes from myocardial damage | H9c2 cardiomyocytes, H2O2 injury protection, ATPLite, 2 h | protection from H2O2 cell death, % at 20 µM | 360,000 compounds, 0.63% hits | AID 588492;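 active = compounds giving at least 50% protection of heart cells from peroxide-induced death in the single-dose screen, raw or plate-pattern-corrected value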;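 note: 0% = DMSO wells with peroxide and 100% = DMSO wells without peroxide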
hiPSC survival: increases survival of single human iPS cells; hiPSC single-cell survival, ATPlite luminescence; 100% = ROCK inhibitor wells, 0% = DMSO; survival enhancement, % at 20 µM; 360,000 compounds, 0.044% hits; AID 602274; in the data active = survival enhancement above about 18%;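 note: cells exposed to compounds for 16 hours before the ATP read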
ABCB6 inh MLPCN: human ABCB6 transporter inhibition; Q9NP58; K562-ABCB6 porphyrin accumulation, flow cytometry, 1 h; active compounds read low; fluorescence ratio to DMSO, % at 10 µM; 360,000 compounds, 0.19% hits;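 active = fluorescence ratio to DMSO below 75%, the collection mean minus 3 SD; inconclusive = too few cells collected in the well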;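 note: signal is porphyrin accumulated inside mitochondria; 100% equals median channel fluorescence of DMSO control wells; lower ratio means ABCB6 inhibition with less porphyrin fluorescence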
Target sequence (Q9NP58 whole entry, looked up): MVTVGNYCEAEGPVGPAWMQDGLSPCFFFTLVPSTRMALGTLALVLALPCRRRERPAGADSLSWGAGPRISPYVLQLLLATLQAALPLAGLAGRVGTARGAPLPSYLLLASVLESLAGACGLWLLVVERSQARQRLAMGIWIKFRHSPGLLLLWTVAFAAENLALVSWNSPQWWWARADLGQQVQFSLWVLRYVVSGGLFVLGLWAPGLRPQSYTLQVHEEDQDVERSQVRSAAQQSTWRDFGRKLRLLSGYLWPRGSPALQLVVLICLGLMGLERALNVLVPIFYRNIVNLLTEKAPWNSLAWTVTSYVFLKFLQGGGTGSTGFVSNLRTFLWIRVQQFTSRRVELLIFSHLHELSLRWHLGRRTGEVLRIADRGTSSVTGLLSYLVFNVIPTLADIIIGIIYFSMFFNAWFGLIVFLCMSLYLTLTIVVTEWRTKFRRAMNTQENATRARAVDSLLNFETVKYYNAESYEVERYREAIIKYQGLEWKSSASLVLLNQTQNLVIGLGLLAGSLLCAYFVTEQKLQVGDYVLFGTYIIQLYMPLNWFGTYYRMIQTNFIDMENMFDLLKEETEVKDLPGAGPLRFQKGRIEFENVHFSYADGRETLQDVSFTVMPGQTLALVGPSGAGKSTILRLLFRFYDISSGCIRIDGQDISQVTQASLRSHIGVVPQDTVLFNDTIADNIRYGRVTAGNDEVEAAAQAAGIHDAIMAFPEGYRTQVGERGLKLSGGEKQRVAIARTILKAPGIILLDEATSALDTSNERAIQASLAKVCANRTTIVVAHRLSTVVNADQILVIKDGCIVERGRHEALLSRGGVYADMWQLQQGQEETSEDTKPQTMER
beta cell repl: induces beta-cell replication in MIN6 cells. AID 2380. MIN6 cells proliferation, ATPlite luminescence, 48 h; cells starved in 0.2% serum; 100% = growth in 10% serum. 330,000 compounds, 0.29% hits. proliferation, % at 10 µM;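 active = compounds whose signal lies at least 3.5 SD above the mean of all wells on their plate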;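 note: 0% = DMSO-treated cells in low-serum medium and 100% = 10% serum control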
Myeloid diff 2: promotes myeloid progenitor differentiation; 360,000 compounds, 1% hits; ER-HoxA9 myeloid progenitors, lysozyme-GFP differentiation, flow cytometry; calls only at 10 µM;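 active = normalized GFP-positive differentiation at or above the plate's own cutoff, the solvent-only control mean plus 3 SD; inconclusive = no clear call, values can overlap the other calls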;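 note: cells exposed to compound for four days before flow analysis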
Myeloid diff CP1: myeloid differentiation induction; shares compounds with Myeloid diff 2; ER-HoxA9 myeloid progenitors, GFP/Mac1 double-positive flow; calls only; 2,300 compounds, 2% hits;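 active = share of green or green-and-red cells above 9 and 9% in run 1 or 4 and 3% in run 2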
GFP autofluor: compound fluorescence in myeloid differentiation counter-screen | 2,300 compounds, 7.4% hits | ER-HoxA9 myeloid progenitors, no estrogen, GFP autofluorescence flow cytometry; vehicle wells 0%, positive control 100% | shares compounds with Myeloid diff 2 | fluorescence response, % (concentration not given with the values) | AID 651707;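 active = over 5% cells positive for green fluorescent reporter, or over 2% positive for both it and APC stain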;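 note: range taken on the double positive population between DMSO and positive control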
* marks the source's active call; other numbers are inactive results; i = inactive; ? = inconclusive; nt = no result shown; + = active, no number.

SMILES	Cardio protect	hiPSC survival	ABCB6 inh MLPCN	beta cell repl	Myeloid diff 2	Myeloid diff CP1	GFP autofluor
N#Cc1c(N)n(-c2cccc(C(=O)O)c2)c2nc3ccccc3nc12	-5.6	-0.3	92.0	-1.3	+	i	0.5
CC1(C)O[C@@H]2C[C@H]3[C@@H]4C[C@H](F)C5=CC(=O)C=C[C@]5(C)[C@H]4[C@@H](O)C[C@]3(C)[C@]2(C(=O)CO)O1	0.4	3.4	95.0	-0.1	?	nt	nt
Cc1cc(NC(=O)c2cc(-c3ccc4c(c3)OCO4)on2)n(-c2ccccc2)n1	-1.9	1.0	91.0	-3.6	+	i	0.0
CC(C)(C)c1ccc(C(=O)NNC(=O)CCC(=O)Nc2ccccc2)cc1	-12.6	-0.5	92.0	-3.8	+	i	0.0
O=C(CCCN1C(=O)/C(=C/c2cccs2)SC1=S)NNC(=O)c1ccncc1	-4.7	-1.7	104.0	3.9	i	nt	nt
CCCS(=O)(=O)NC(=O)C1(C)CCCN(C(=O)c2cc(C)nn2C(C)(C)C)C1 (configuration not stated)	3.4	4.7	92.0	nt	i	i	0.0
Cc1cccc(-n2c(Cc3ccccc3)nnc2SCC(=O)N2CCOCC2)c1	-2.4	1.9	97.0	-0.6	i	i	0.8
COCC(C)NCc1cccc(OC)c1OC (configuration not stated)	10.5	-3.6	718.0	1.3	i	i	0.3
C=CCn1c(SCC(=O)c2ccc(NS(=O)(=O)c3ccccc3)cc2)nnc1-c1cccs1	-5.7	-1.1	99.0	-2.7	i	nt	nt
CCC(=S)/C=C1\Sc2ccccc2N1CCCS(=O)(=O)O	0.3	-2.0	101.0	-2.6	i	i	3.7
Cc1ccc(-c2cnc3c(c2)C(=O)N([C@H](C)CO)C[C@@H](C)[C@@H](CN(C)C(=O)Cc2ccccc2)O3)cc1	-5.9	3.3	97.0	nt	i	i	0.3
CC(=O)N1CCc2c(sc(NC(=O)CS(=O)(=O)c3ccc(F)cc3)c2C(N)=O)C1	-1.3	0.4	96.0	2.4	i	nt	nt
COc1ccccc1C(c1nnnn1Cc1ccco1)N1CCN(c2cccc(C)c2C)CC1 (configuration not stated)	-5.5	-0.4	102.0	-5.3	i	i	0.0
CCN(CC)c1ccc(C2NC(=O)NC(C)=C2C(=O)Nc2ccccc2)cc1 (configuration not stated)	-3.2	7.4	194.0	-2.1	+	i	7.5*
O=C(N/N=C/c1ccc([N+](=O)[O-])o1)c1cc2ccccc2o1	-11.0	1.0	102.0	-6.2	i	i	0.0
O=C(NCc1ccccn1)[C@@H]1CCCN1C(=O)[C@@H]1CCCN1C(=O)c1cccc(Cl)c1	nt	-0.5	98.0	nt	i	i	0.0
COc1cccc(CNC(=O)C2CCN(S(=O)(=O)c3ccc4c(c3)CCC(=O)N4)CC2)c1	-0.8	-0.6	100.0	-2.0	i	nt	nt
CCNC(=S)N/N=C/c1sc(N2CCCCC2)nc1-c1cccs1	-11.9	-1.7	131.0	-5.6	i	i	0.3
Cc1ccc(C)c(-c2csc(NC(=O)C3=COCCO3)n2)c1	-13.1	-0.5	104.0	-6.8	i	i	0.4
O=C(NCCO)/C(=C\c1ccc([N+](=O)[O-])o1)NC(=O)c1ccccc1	11.4	-0.9	99.0	-3.4	i	i	0.0
CC1(C)Cc2ccccc2-c2nnc(-c3ccccc3)n21	-6.2	0.2	92.0	-2.0	i	nt	nt
Cc1ccc(CCNC(=O)CCS(=O)(=O)c2cc3c(cc2C)NC(=O)CO3)cc1	0.0	1.0	94.0	-1.4	i	i	0.2
Cc1ccccc1NC(=S)N1CCN(Cc2ccc3c(c2)OCO3)CC1	-5.9	0.3	99.0	-1.6	i	nt	nt
CC1C(=O)N(Cc2cn(CCC3OCCCO3)nn2)CCS(=O)(=O)N1Cc1ccc(-c2ccccc2)cc1 (configuration not stated)	-0.1	7.2	96.0	nt	+	i	0.0
C#CCCC/C(=C\C(=O)N(C)[C@H](C(=O)N(C)[C@H](C(=O)N(C)[C@H](C(=O)N(C)[C@H](C(N)=O)C(C)C)C(C)C)C(C)C)C(C)C)OC	6.9	-2.7	98.0	-1.6	i	i	0.0
SMILES	Cardio protect	hiPSC survival	ABCB6 inh MLPCN	beta cell repl	Myeloid diff 2	Myeloid diff CP1	GFP autofluor
CN1CCS/C1=C/C=C1/SC(=S)N(Cc2ccccc2)C1=O	7.0	0.1	113.0	nt	+	i	22.7*
CC(C)(C)CC(C)(C)NCC(O)COc1c(F)cc(Br)cc1F (configuration not stated)	-26.0	-2.7	96.0	-3.2	+	i	0.0
COc1cccc(-c2cc(C(=O)NCc3ccc(Cl)cc3)no2)c1	-5.7	3.2	83.0	-0.5	i	i	0.2
O=C(c1ccc(Cl)c(S(=O)(=O)N2CCOCC2)c1)N1CCN(c2ccccn2)CC1	15.3	0.4	99.0	-3.2	i	nt	nt
CCC(=O)Nc1cccc(NC(=O)CSc2nnc(C3CC3)n2C)c1	3.7	6.1	112.0	0.0	i	i	0.4
Cc1ccccc1N1C(=O)C(Cc2ccc(F)cc2)S/C1=C(\C#N)C(N)=O (configuration not stated)	7.0	0.7	97.0	1.1	i	i	4.9
CN1CCN(c2nc3c(c(=O)[nH]c(=O)n3C)n2Cc2ccccc2F)CC1	-2.8	0.7	100.0	-1.2	i	nt	nt
Cc1ccc(-c2nnc(N(C)C(=O)c3cccnc3)s2)cc1	-12.2	-2.4	97.0	-3.4	i	i	0.0
COc1cccc(-n2nc(C#N)c(Cl)cc2=O)c1	-14.8	-1.2	106.0	-5.4	nt	nt	nt
Cc1cc(NCCNC2=CC(=O)CCC2)nc2ccccc12	6.6	6.4	126.0	-1.4	i	nt	nt
CCOC(=O)Cn1c2c(c(=N)c3ccccc31)CCC2	-0.8	-0.4	103.0	2.2	+	i	0.0
COc1ccc(-c2cc(C(=O)N3CCN(c4ccccc4OC)CC3)no2)cc1OC	1.5	0.1	98.0	2.1	i	i	1.1
Cc1ccc2c(c1)c1c3n2CCN(CC#N)C3CCC1 (configuration not stated)	1.5	0.4	102.0	-2.6	i	nt	nt
O=C(O)C1CCCN1c1ncnc2c1oc1ccccc12 (configuration not stated)	3.3	4.3	105.0	0.9	+	i	6.6*
CC(=O)Nc1ccc(C(=O)Nc2nc(-c3cccnc3)cs2)cc1	36.0	-0.3	87.0	2.6	i	nt	nt
COc1ccccc1N1CCN(S(=O)(=O)CC23CCC(CC2=O)C3(C)C)CC1 (configuration not stated)	-1.4	-0.3	99.0	-3.2	i	i	0.0
COc1cccc(NC(=O)CN2C(=O)NC3(CCCc4ccccc43)C2=O)c1 (configuration not stated)	1.7	-0.4	99.0	-2.2	i	nt	nt
CN1C(=O)N2CN(C3CCCCC3)CN3C(=O)N(C)C1C23 (configuration not stated)	5.5	1.0	105.0	-1.0	i	i	0.0
Cc1ccccc1NC(=O)c1ccccc1NC(=O)c1cccs1	6.5	0.1	98.0	4.9	i	nt	nt
